Results filed as inconclusive are left out. A number with no mark means an inactive call. The source made the active and inactive calls. Calls come from the whole dose curve.
What follows are molecules tested against Cytochrome P450 1A2 (Homo sapiens) (UniProt P05177) (assay: p450-cyp1a2 (AID 410;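 for activity change, negative = inhibition: -100% = full effect of reference inhibitor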)). Settings: recombinant CYP1A2, luciferin-ME demethylation, luminescence; series mostly up to 11.4 µM.
Cytochrome P450 1A2 (Homo sapiens), sequence (P05177 whole entry, looked up): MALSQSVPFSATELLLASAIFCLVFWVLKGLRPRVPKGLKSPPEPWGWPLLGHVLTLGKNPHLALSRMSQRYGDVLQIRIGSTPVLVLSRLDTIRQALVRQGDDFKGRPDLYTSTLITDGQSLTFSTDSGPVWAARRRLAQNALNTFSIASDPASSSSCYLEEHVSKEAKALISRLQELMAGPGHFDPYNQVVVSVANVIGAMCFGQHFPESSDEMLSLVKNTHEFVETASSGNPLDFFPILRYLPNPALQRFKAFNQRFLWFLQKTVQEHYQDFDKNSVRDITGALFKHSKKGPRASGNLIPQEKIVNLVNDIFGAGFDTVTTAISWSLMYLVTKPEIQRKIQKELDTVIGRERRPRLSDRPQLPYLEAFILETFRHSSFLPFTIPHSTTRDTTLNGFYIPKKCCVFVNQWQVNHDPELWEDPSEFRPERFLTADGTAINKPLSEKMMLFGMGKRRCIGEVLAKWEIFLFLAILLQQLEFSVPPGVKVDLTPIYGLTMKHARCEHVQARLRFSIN
Method: The P450 gene superfamily is involved in metabolism and the clearance of xenobiotics. This assay used human CYP1A2 to measure the demethylation of luciferin 6' methyl ether (Luciferin-ME; Promega-Glo) to luciferin. The luciferin is then measured by luminescence after the addition of a luciferase detection regeant. Luciferin-ME concentration in the assay was equal to its Km for CYP1A2.
NCGC Assay Protocol Summary:
Two uL of enzyme and substrate mix (final concentrations: 20nM CYP1A2, 100uM Luciferin-ME, 100mM KPO4) were dispensed into a white, solid bottom 1536-well microtiter plate. 23nL of compound was transferred by a pin tool. The plate was incubated at room temperature for 10 min. Two uL of an NADPH regeneration solution (Promega supplied reagent) was dispensed and the reaction was allowed to continue for 60 min at room temperature. Then the reaction was stopped by reconstituted detection reagent. After another 20 min of incubation the plate was read on the ViewLux (Perkin Elmer) at 60 sec exposure and 2x2 binning. This protocol was carried out with Promega-Glo reagents and further information can be found at http://www.promega.com/tbs/tb325/tb325.pdf. Data were normalized to the to AC100 inhibition (57 uM furafylline).
With NC(=O)CN1C[C@@H](O)CC1=O the Potency was “inactive”. In the case of O=C(O)[C@@H](O)[C@@H](O)[C@@H]1[O][Sb][O][C@@H]1CO, the activity change, negative = inhibition is reported as -5.1% [at 2.29 µM]. For CCn1cnc2c(Nc3cccc(Cl)c3)nc(N[C@@H]3CCCC[C@H]3N)nc21, the Potency was 15.8 µM (active). Work on c1ccc(CCN2CCOCC2)nc1 yielded an activity change, negative = inhibition of -3% [at 2.29 µM]. With c1ccc2c([C@@H]3CCN(CCN4CCOCC4)C3)c[nH]c2c1 the Potency was “inactive”. O=C(O)c1cc[c]([Hg][S]c2ncnc3nc[nH]c23)cc1 was tested, and the Potency was 0.316 µM (active). [N-]=[N+]=NCC(=O)c1c[nH]c(=O)[nH]c1=O gave an activity change, negative = inhibition of 0.1% [at 2.29 µM]. For O=c1[nH]cnc2[nH]cc(CN3CCCCC3)c12, the Potency was “inactive”. For COc1cc2c3cc1Oc1c(O)c(OC)cc4c1[C@@H](Cc1ccc(cc1)Oc1cc(ccc1O)C[C@H]3N(C)CC2)N(C)CC4, the Potency was “inactive”. With C[C@@]12CC[C@H](O)C[C@@H]1CC[C@@H]1[C@@H]2CC[C@@]2(C)[C@@H](C3=CC(=O)OC3)[C@H](O)C[C@]12O the Potency was “inactive”. In the case of C[C@@H](Cc1ccc(Cl)cc1Cl)NO, the Potency is reported as 0.251 µM (active). With COc1cc2c(cc1OC)[C@@]13CCN4C=C5CCO[C@H]6CC(=O)N2[C@@H]1[C@@H]6[C@H]5C[C@H]43 the Potency was 5.01 µM (active). For Nc1nnnn1CCO, the Potency was 6.31 µM (active). Work on CC[C@]1(OC(=O)CN)C(=O)OCc2c1cc1n(c2=O)Cc2cc3ccccc3nc2-1 yielded an activity change, negative = inhibition of -17.6% [at 2.29 µM]. CC(=O)O[C@H]1CC[C@@]2(C)[C@@H](CC[C@H]3[C@H]2CC(=O)[C@]2(C)[C@@H]3C[C@@H](N3CC3)[C@H]2C(C)=O)C1 was tested, and the Potency was 0.0398 µM (active). For C[C@H](CN(C)C)C(C#N)(c1ccccc1)c1ccccc1, the activity change, negative = inhibition was -3.4% [at 2.29 µM]. In the case of CN(C)CCCc1c[nH]c2ccccc12, the Potency is reported as “inactive”. In the case of c1cncc(CNCCN2CCNCC2)c1, the Potency is reported as “inactive”. CC1(C)CCC(C)(C)c2c1ccc(O)c2Cc1c(O)ccc2c1C(C)(C)CCC2(C)C was tested, and the Potency was 5.01 µM (active). CC(C)[C@@]1(NC(=O)[C@@H]2C=C3c4cccc5[nH]cc(c45)C[C@@H]3N(C)C2)O[C@]2(O)[C@H]3CCCN3C(=O)[C@H](Cc3ccccc3)N2C1=O was tested, and the Potency was 10 µM (active). With c1cc(C2N3CCCN2CC3)ccn1 (stereo not given) the Potency was 1.26 µM (active). For CN1C[C@H](C(=O)N[C@@]2(C)O[C@@]3(O)[C@H]4CCCN4C(=O)[C@@H](Cc4ccccc4)N3C2=O)C=C2c3cccc4[nH]cc(c34)C[C@@H]21, the Potency was 3.16 µM (active). For CC[C@@H]1CN2CCc3cc(OC)c(OC)cc3[C@H]2C[C@@H]1C[C@@H]1NCCc2cc(O)c(OC)cc21, the Potency was “inactive”. For NS(=O)(=O)C[C-]1C=C[CH]([Sb-]([Cl])([Cl])([Cl])([Cl])[Cl])C=C1.c1ccncc1 (stereo not given), the Potency was “inactive”. In the case of N#Cc1cccc(NC(=O)N2CCCC3(CCN(C(=O)Oc4ccccc4)CC3)C2)c1, the Potency is reported as 15.8 µM (active). In the case of FC(F)(F)c1nc2ccc(SSc3ccc4nc(C(F)(F)F)[nH]c4c3)cc2[nH]1, the Potency is reported as 0.501 µM (active). With C[C@]12CC[C@@H]3[C@H](CCC4=CC(=O)CC[C@]43C)[C@]1(O)CC[C@@]2(O)C(=O)CO the activity change, negative = inhibition was 4.8% [at 2.29 µM]. With CCN(CC)CCn1ncc2c(N)ncnc21 the Potency was “inactive”. With CC(C)C[C@H](NP(=O)(O)O[C@@H]1O[C@@H](C)[C@@H](O)[C@@H](O)[C@H]1O)C(=O)N[C@@H](Cc1c[nH]c2ccccc12)C(=O)O the Potency was “inactive”. In the case of CC(C)c1nccn1Cc1ccc(Cl)cc1Cl, the Potency is reported as “inactive”. For C[N+]1(C)CCc2cc3c(cc2[C@@H]1[C@@H]1OC(=O)c2c1ccc1c2OCO1)OCO3, the Potency was “inactive”. Oc1ccc(CCNCc2cc3c(cc2Br)OCO3)cc1 was tested, and the Potency was 1 µM (active). In the case of CC(C)c1ccc(C(O)(C(=O)O)c2ccc(C(C)C)cc2)cc1, the Potency is reported as “inactive”. In the case of C[C@H]1CC[C@@]2(NC1)O[C@@H]1C[C@@H]3[C@@H]4CC=C5C[C@@H](O)CC[C@]5(C)[C@@H]4CC[C@]3(C)[C@H]1[C@@H]2C, the Potency is reported as “inactive”. For Cc1ncc([N+](=O)[O-])n1CCN=[N+]=[N-], the Potency was “inactive”. For O=C(O)C(=O)Cc1ccc2c(c1)OCO2, the Potency was 3.98 µM (active). For C[N+]1([O-])[C@H]2CC[C@H]1CC(OC(=O)[C@@H](CO)c1ccccc1)C2 (stereo not given in full), the activity change, negative = inhibition was 0.8% [at 2.29 µM]. With C[C@]12CC[C@H](O)C[C@@H]1CC[C@H]1[C@H]2CC[C@]2(C)[C@H](C(=O)CO)CC[C@@H]12 the Potency was 25.1 µM (active). With CN[C@H]1[C@H](C)O[C@@H](O[C@@H]2C/C=C(/C)C/C(C)=C\C=C/CC[C@@H](C)CNC(=O)/C=C\C=C/[C@H]2C)C[C@@H]1O the Potency was “inactive”. With NNc1c(C(N)=O)c2c(N)ncnc2n1[C@@H]1O[C@H](CO)[C@@H](O)[C@@H]1O the activity change, negative = inhibition was -11.2% [at 2.29 µM].
Potency is the fitted concentration of half-maximal effect.
